Data: PubChem BioAssay AID1159580 (chemical genetic matrix, 2015)
The campaign covered roughly 5,500 compounds. About 2,000 (36%) were called active. Not shown: some 18% with an inconclusive outcome. No stated cut-off is given here; in the data, active means normalized growth mostly below about 0.91 (no sharp cut-off); inconclusive means no clear call, values can overlap the other calls; inactive means mostly above about 0.92. Some of the results follow.

Assay: chemical genetic growth profiling, strain panel (AID 1159580);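 further: tested at 20 µM; growth read once vehicle control cultures reached saturation at 30 °C; 1 = growth at the plate median or of vehicle wells; lower values mean less growth of the strain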
Settings: growth OD
[1] = S. cerevisiae deletion strains, locus YAL013W, strain DEP1, hits give low values
[2] = S. cerevisiae deletion strains, locus YAL040C, strain CLN3, hits give low values
[3] = S. cerevisiae deletion strains, locus YCL061C, strain MRC1 (second series), hits give low values
[4] = S. cerevisiae deletion strains, locus YDR150W, strain NUM1, hits give low values
[5] = S. cerevisiae deletion strains, locus YDR363W, strain ESC2, hits give low values
[6] = S. cerevisiae deletion strains, locus YER002W, strain NOP16, hits give low values
[7] = S. cerevisiae deletion strains, locus YGR078C, strain PAC10, hits give low values
[8] = S. cerevisiae deletion strains, locus YMR307W, strain GAS1, hits give low values
[9] = S. cerevisiae deletion strains, locus YNL153C, strain GIM3, hits give low values
[10] = S. cerevisiae deletion strains, locus YNL175C, strain NOP13, hits give low values
[11] = S. cerevisiae deletion strains, locus YNL197C, strain WHI3, hits give low values
[12] = S. cerevisiae deletion strains, locus YNL224C, strain SQS1, hits give low values
[13] = S. cerevisiae deletion strains, locus YNL322C, strain KRE1, hits give low values
[14] = S. cerevisiae deletion strains, locus YOR083W, strain WHI5 (second series), hits give low values
[15] = S. cerevisiae deletion strains, locus YNL128W, strain TEP1, hits give low values
[16] = S. cerevisiae deletion strains, locus YJR075W, strain HOC1, hits give low values
[17] = S. cerevisiae deletion strains, locus YMR263W, strain SAP30, hits give low values
[18] = S. cerevisiae deletion strains, locus YPL241C, strain CIN2, hits give low values
[19] = S. cerevisiae deletion strains, locus YBR229C, strain ROT2, hits give low values
[20] = S. cerevisiae deletion strains, locus YCL061C, strain MRC1, hits give low values
[21] = S. cerevisiae deletion strains, locus YDL101C, strain DUN1, hits give low values
[22] = S. cerevisiae deletion strains, locus YEL061C, strain CIN8, hits give low values
[23] = S. cerevisiae deletion strains, locus YHR030C, strain SLT2, hits give low values
[24] = S. cerevisiae deletion strains, locus YHR087W, strain rtc3, hits give low values
[25] = S. cerevisiae deletion strains, locus YJR043C, strain POL32, hits give low values
[26] = S. cerevisiae deletion strains, locus YLR039C, strain RIC1, hits give low values
[27] = S. cerevisiae deletion strains, locus YLR058C, strain SHM2 (second series), hits give low values
[28] = S. cerevisiae deletion strains, locus YLR085C, strain ARP6, hits give low values
[29] = S. cerevisiae deletion strains, locus YLR262C, strain YPT6, hits give low values
[30] = S. cerevisiae deletion strains, locus YML094W, strain GIM5, hits give low values
[31] = S. cerevisiae deletion strains, locus YMR219W, strain ESC1, hits give low values
[32] = S. cerevisiae deletion strains, locus YNL298W, strain CLA4 (second series), hits give low values
[33] = S. cerevisiae deletion strains, locus YNR030W, strain Alg12, hits give low values
[34] = S. cerevisiae deletion strains, locus YPL055C, strain LGE1, hits give low values
[35] = S. cerevisiae deletion strains, locus YPR135W, strain CTF4, hits give low values

Measured: normalized growth

Cn1ccc2cc3c(cc21)CCN3C(=O)Nc1cccnc1
inactive: [1] 0.995 | [2] 1 | [3] 1.01 | [4] 0.992 | [5] 0.999 | [6] 0.999 | [7] 0.998 | [8] 1.01 | [9] 0.976 | [10] 0.981 | [11] 1 | [12] 0.989 | [13] 1.01 | [14] 0.969

CN1CCc2cc(NC(=O)Nc3cccnc3)ccc21
inactive: [2] 0.994 | [3] 0.996 | [6] 0.996 | S. cerevisiae deletion strains, locus YGR229C, strain SMI1, hits give low values 0.988 | [15] 0.994 | [9] 1.01 | [10] 1.01 | [11] 0.992 | [12] 1.03 | [14] 0.977

COc1cc2c(cc1C(F)(F)F)N(C(=O)Nc1cc(F)cc(-c3cccnc3)c1)CC2
inactive: [1] 1.01 | [2] 1.08 | [3] 1 | [4] 1.02 | [5] 1 | [6] 1.05 | [17] 1.01 | [15] 1.05 | [10] 1.01 | [11] 1.01 | [12] 1.02 | [13] 1.01 | [14] 0.9 | [18] 1.01
active: [16] 1.11 [resistant]

c1ccc(C2CC2)c(OCC2=NCCN2)c1
inactive: [2] 1.05 | [3] 1.01 | [4] 1 | [5] 1.02 | [6] 0.98 | [7] 1.01 | [17] 1.01 | [10] 0.994 | [11] 0.984 | [12] 0.994 | [13] 0.999 | [14] 1.02 | [18] 1.01

O=C1c2cccc3c(SCCO)ccc(c23)C(=O)N1CCc1ccccn1
inactive: [1] 0.999 | [19] 0.997 | [20] 1 | [21] 1.09 | S. cerevisiae deletion strains, locus YDL134C, strain PPH21, hits give low values 1.01 | [4] 1.02 | [22] 1 | [7] 1.01 | [23] 0.903 | [24] 1 | [25] 0.994 | [16] 0.984 | [26] 1 | [27] 0.991 | [28] 0.948 | [29] 1 | [30] 1.01 | [31] 0.995 | [17] 1.01 | [15] 1 | [9] 0.995 | [32] 0.993 | [13] 0.996 | [33] 0.989 | [34] 1.03 | [18] 0.989 | [35] 0.907
active: S. cerevisiae deletion strains, locus YJL187C, strain SWE1, hits give low values 0.845

O=C1CNC(=S)N1CCc1ccccn1
inactive: [1] 0.992 | [19] 0.987 | [20] 0.99 | [21] 0.978 | [4] 0.994 | [22] 0.999 | [7] 0.987 | [23] 0.951 | [24] 0.992 | [25] 0.991 | [16] 1.01 | [26] 0.973 | [27] 0.979 | [28] 1.02 | [29] 0.962 | [30] 0.945 | [31] 0.993 | [17] 1 | [8] 1.08 | [9] 1.01 | [32] 0.966 | [13] 0.983 | [33] 0.98 | S. cerevisiae deletion strains, locus YOL006C, strain TOP1, hits give low values 0.997 | [34] 0.998 | [18] 1.03 | [35] 0.914 | S. cerevisiae strains, strain wild type, hits give low values 0.969
